Rows were chosen to be rich in hits. Some 11% of all compounds tested hit in one or more screens of this group.
HPGD inh: qHTS Assay for Inhibitors of HPGD (15-Hydroxyprostaglandin Dehydrogenase). 15-hydroxyprostaglandin dehydrogenase [NAD(+)] (Homo sapiens), P15428. purified HPGD, NADH fluorescence kinetic, PGE2 substrate. Potency, µM, hits mostly inhibitors. 150,000 compounds, 4.3% hits. AID 894, 2007; active means well fitted inhibition curve with a large enough effect, not every such curve was filed as active; inconclusive means small, poorly fitted or top-dose-only effect, or another doubt; inactive means no such curve, though single readings can be large or run the other way
Target sequence (P15428 whole entry, looked up): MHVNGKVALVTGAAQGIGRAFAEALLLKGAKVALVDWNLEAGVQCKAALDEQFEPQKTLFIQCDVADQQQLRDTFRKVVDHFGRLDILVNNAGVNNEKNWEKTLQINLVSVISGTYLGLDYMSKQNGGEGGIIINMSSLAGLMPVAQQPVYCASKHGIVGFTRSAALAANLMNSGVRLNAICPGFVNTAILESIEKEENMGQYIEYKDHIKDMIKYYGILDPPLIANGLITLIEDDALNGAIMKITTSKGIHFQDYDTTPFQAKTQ
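NADH formation kinetics: reaction with 30 uM PGE2 and 1 mM NAD+ (final), 20 nM enzyme, Tris-HCl pH 8 with Tween 20, after 15 min compound preincubation at room temperature. Fluorescence change, last versus first of five reads.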
IMPase Li inh: qHTS Assay for Identifying the Cell-Membrane Permeable IMPase Inhibitors: Potentiation with Lithium; Potency, µM (titrated, usually from 59.4 µM), actives largely listed as inhibitors; 210,000 compounds, 0.35% hits; CHO-M1 cells, IP1 TR-FRET (IP-One), carbachol + lithium; AID 1457, 2008;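 further: IP1 builds up when IMPase is blocked and the TR-FRET signal falls; nearly all actives have a fitted effect of over 50% in size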
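Steps: plate 2000 CHO-M1 cells per well and culture 16–30 h; add compound and lithium; incubate 30 min, 37C; add d2-IP1 tracer and Eu cryptate anti-IP1 antibody in lysis buffer; read after 10 min at room temperature.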
IMPase cell inh: qHTS Assay for Identifying the Cell-Membrane Permeable IMPase Inhibitors. CHO-M1 cells, IP1 accumulation, HTRF TR-FRET ratio. inhibition (IP1 accumulation), % at 46.1 µM. 120,000 tested, under 10 active. AID 901, 2007; active means well fitted curve in the direction sought with a large enough effect in the signal ratio, not every such curve was filed as active; inconclusive means small, poorly fitted or top-dose-only effect, or a change in a side signal; inactive means no such curve, though single readings can be large or run the other way; the % refers to the signal ratio;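 further: cells stimulated with carbachol in lithium chloride buffer; higher means more IMPase inhibition seen as more IP1 and lower FRET ratio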
Target sequence (P97697 whole entry, looked up): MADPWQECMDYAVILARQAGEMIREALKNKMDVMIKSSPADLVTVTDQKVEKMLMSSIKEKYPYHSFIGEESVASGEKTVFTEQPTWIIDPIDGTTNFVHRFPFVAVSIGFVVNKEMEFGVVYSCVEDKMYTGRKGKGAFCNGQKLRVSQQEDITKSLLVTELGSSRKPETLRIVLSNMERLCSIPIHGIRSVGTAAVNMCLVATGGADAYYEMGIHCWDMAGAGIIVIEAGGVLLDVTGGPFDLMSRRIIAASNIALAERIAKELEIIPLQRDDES
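Carbachol-driven Gq signalling in CHO-M1 cells (2000/well) generates IP1. Compounds that block IMPase raise IP1 and so reduce the FRET signal from Eu-anti-IP1 and d2-IP1 after a 10 min room-temperature lysis.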
PNC inhibitor: High Content Assay for Compounds that inhibit the Assembly of the Perinucleolar Compartment. PC3M PTB-GFP, PNC prevalence imaging, 16 h; stronger effect = lower value. activity change (PNC), negative = inhibition, % at 10 µM. 140,000 compounds, 3.1% hits. AID 2417, 2010;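 active means readout at or below -70, meaning at least 70% loss of cells showing the perinucleolar compartment, a nuclear body marking cancer cells; inconclusive means readout between -30 and a set limit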
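PC3M cells stably expressing PTB-GFP, 750–1000 cells/well, treated 16 h at 37 °C with compound (23 nl of library stock), in duplicate. After paraformaldehyde fixation and Hoechst stain, imaged at 20x; PNC prevalence scored by image analysis.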
NPSR antag: qHTS Assay for Antagonists of the Neuropeptide S Receptor: cAMP Signal Transduction; Q6W5P4; 220,000 compounds, 1% hits; Potency, µM (highest dose often 38.3 µM), actives largely listed as inhibitors; CHO-NPSR cells, cAMP TR-FRET, antagonist mode; further: nearly all actives have a fitted effect of over 50% in size
ALDH1A1 block: qHTS Assay for Inhibitors of Aldehyde Dehydrogenase 1 (ALDH1A1); Potency, µM (top dose mostly 75.3 µM), most hits filed as inhibitors; 220,000 compounds, 7.3% hits; Purified ALDH1A1, NADH fluorescence, propionaldehyde substrate; active means well fitted inhibition curve with a large enough effect, not every such curve was filed as active; inconclusive means small, poorly fitted or top-dose-only effect, or another doubt; inactive means no such curve, though single readings can be large or run the other way
Of the large screens only hits and unclear results are named; the others gave an inactive call. Unless noted, the call rests on the fitted dose curve; in most records, active means well fitted curve in the direction sought with a large enough effect; inconclusive means small, poorly fitted or top-dose-only effect, or another doubt; inactive means no such curve, though single readings can be large; an effect the other way counts as inactive or inconclusive.

O=C(Nc1ccc(Oc2ccccc2)cc1)C1CCCO1 (centres undefined)	HPGD inh 11µM
Cn1c(SCc2ccccc2F)nnc1-c1cnccn1	none (no result: HPGD inh, IMPase Li inh)
CCC(=O)N(CC)C1=C(O)c2ccccc2C(=O)C1=O	HPGD inh 12.6µM, PNC inhibitor inconclusive, ALDH1A1 block 22.4µM
Cc1nn(Cc2ccccc2)c(C)c1N	PNC inhibitor -90 (no result: IMPase cell inh)
S=P(c1ccc(N2CCOCC2)cc1N1CCOCC1)(N1CCOCC1)N1CCOCC1	HPGD inh 25µM, PNC inhibitor inconclusive, ALDH1A1 block 28µM
Cn1cccc1/C=C1\SC(=S)N(NC(=O)c2cccc(Cl)c2)C1=O	ALDH1A1 block 2µM (no result: IMPase cell inh)
COc1ccc(C2=CSC3=C(C(=O)c4cccc(S(=O)(=O)N(C)C)c4)CCN23)cc1	PNC inhibitor inconclusive, ALDH1A1 block 2µM
COc1ccc(Oc2cc(C)nc(Cl)n2)nn1	ALDH1A1 block 8.9µM (no result: HPGD inh, IMPase cell inh, PNC inhibitor)
CCOc1ccc(NC(=S)NCCN2CCN(Cc3ccccc3)CC2)cc1	none (no result: HPGD inh, IMPase cell inh, PNC inhibitor)
Cc1ccc(-c2nc3ccsc3c(=O)o2)cc1	none
COC(=O)c1ccc(C(=O)OC)c(NS(=O)(=O)c2ccc(NC(C)=O)cc2)c1	HPGD inh inconclusive, ALDH1A1 block inconclusive
COCCCn1c(-c2ccco2)nc2ccccc2c1=O	ALDH1A1 block 22.4µM
COc1ccccc1N(C)S(=O)(=O)c1ccc(C(=O)OCC(=O)Nc2ccccc2F)cc1	none (no result: HPGD inh, IMPase cell inh, PNC inhibitor)
CCC(=NCCc1c(C)[nH]c2ccc(OC(F)(F)F)cc12)C1=C(O)CC(c2ccccc2)CC1=O (centres undefined)	IMPase Li inh inconclusive, NPSR antag 10µM (no result: HPGD inh, IMPase cell inh, PNC inhibitor)
CCn1c(=NC(=O)CN2C(=O)CCC2=O)sc2c(C)cc(C)cc21	HPGD inh 14.1µM, NPSR antag inconclusive
CCN(CC(=O)Nc1sc2c(c1C#N)CCCC2)Cc1nc2ccccc2c(=O)[nH]1	ALDH1A1 block inconclusive (no result: HPGD inh, IMPase cell inh, PNC inhibitor)
COC(=O)Sc1nnc(-c2ccc(Br)cc2)o1	HPGD inh 22µM, IMPase Li inh 10µM, IMPase cell inh inconclusive, ALDH1A1 block 8.9µM
O=C(/C=C/c1ccccc1)c1ccc2c(c1)OCO2	none (no result: HPGD inh, IMPase Li inh, IMPase cell inh, PNC inhibitor, ALDH1A1 block)
CCCN1CCC(NC(=S)Nc2ccc([N+](=O)[O-])cc2)CC1	none (no result: HPGD inh, IMPase cell inh, PNC inhibitor)
CN1/C(=C\C(=O)c2cccnc2)C(C)(C)c2ccccc21	none
C=CCOc1cccc(C2C(C(=O)c3ccc(C)o3)=C(O)C(=O)N2c2nccs2)c1 (centres undefined)	IMPase cell inh inconclusive, PNC inhibitor inconclusive, NPSR antag 5µM (no result: HPGD inh, IMPase Li inh)
CCOC(=O)c1c(-c2ccccc2)csc1NC(=O)CCN1C(=O)c2ccccc2C1=O	PNC inhibitor inconclusive, ALDH1A1 block inconclusive
COc1ccc(-n2c(SCC(N)=O)nnc2-c2ccc(NS(=O)(=O)c3ccc(C)cc3)cc2)cc1	HPGD inh 22µM, ALDH1A1 block inconclusive
Cc1ccc(NC(=O)C2CCN(S(=O)(=O)c3c(C)noc3/C=C/c3ccco3)CC2)nc1	PNC inhibitor inconclusive, ALDH1A1 block inconclusive (no result: IMPase cell inh)
Cc1ccccc1N(CC(=O)O)S(C)(=O)=O	PNC inhibitor -104
O=[N+]([O-])c1cc2c(cc1/C=N/n1c(-c3ccccc3)n[nH]c1=S)OCO2	HPGD inh 3.16µM, PNC inhibitor inconclusive, NPSR antag inconclusive, ALDH1A1 block 12.6µM
Cc1cc(C)n(C(=O)c2ccc(C)o2)n1	ALDH1A1 block inconclusive
Cc1c(C)[n+](=O)c(-c2ccc(Br)cc2)c(C)n1[O-]	none (no result: HPGD inh, IMPase Li inh, IMPase cell inh, PNC inhibitor, ALDH1A1 block)
CC(Oc1ccccc1)C(=O)Nc1cccc(-c2nc3ccccc3[nH]2)c1 (centres undefined)	none (no result: HPGD inh, IMPase Li inh)
COc1ccccc1NS(=O)(=O)c1cc(N2Cc3ccccc3C2=N)ccc1N1CCOCC1	NPSR antag 2.51µM, ALDH1A1 block 8.91µM (no result: HPGD inh, IMPase cell inh, PNC inhibitor)
Cc1cccc(N2CCN(C(=O)c3ccc(NS(=O)(=O)c4c(C)noc4C)cc3)CC2)c1C	ALDH1A1 block 14µM
O=C1CCCC(O)=C1N=Nc1ccc(Cl)c(Cl)c1	none (no result: HPGD inh, IMPase cell inh, PNC inhibitor)
CC1CC(C)CN(C(=O)/C(=C\c2ccccc2)c2ccccc2)C1 (centres undefined)	HPGD inh 11.2µM (no result: IMPase cell inh)
